Here are results for 40 molecules from PubChem BioAssay (Tox21).

Molecules are shown by their SMILES. Inconclusive results are not listed. A call without a number means that no potency is given here. Active and inactive are the calls of the source. Calls come from the whole dose curve; as a rule, active = well fitted curve in the direction sought with a large enough effect in the repeat runs; inconclusive = weak or mixed curves; inactive = no such curve, though single readings can be large; an effect the other way counts as inactive or inconclusive.
Potency is the fitted concentration of half-maximal effect.

A short description of one assay: qHTS assay to identify small molecule antagonists of the estrogen related receptor (ERR) signaling pathway (AID 1224819; note: nearly all actives have a fitted effect of over 50% in size). The following applies: ERR reporter cell line, luciferase inhibition; series mostly up to 46.1 µM. The essentials:
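qHTS in ERR cells, 2,000/well, 1536 format. Cpd (DMSO) added after 6 h settle, 18 h 37 C. One-Glo luminescence, 30 min RT.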
In general terms: qHTS replaces the single test concentration by a dilution series.
In the case of `CC(C)c1ccc2c(c1)c(SC(C)(C)C)c(CC(C)(C)C(=O)O)n2Cc1ccc(Cl)cc1`, the Potency is 12.8 µM (active). Turning to `CCc1ccc(/C=C2/SC(=S)NC2=O)cc1`, the Potency result was “inactive”. With `Cc1ccc(S(=O)(=O)N[C@@H](Cc2ccccc2)C(=O)CCl)cc1`, the Potency entry is “inactive”. On to `CCCCS(=N)(=O)CC[C@H](N)C(=O)O` (some centres undefined), for which the Potency result is “inactive”. For `COc1cc2c(CCNC(C)=O)c[nH]c2cc1O`, the Potency result was “inactive”. Still for that read-out and setting: for `Cc1cc2c(cc1Cl)N(C(=O)Nc1ccc(Oc3cccnc3C)nc1)CC2` the value was 5.11 µM (active). Take `Oc1cc2c(c(Cl)c1O)CCNCC2c1ccccc1` (centres undefined): the Potency was 8.41 µM (active). The same measure, in the same setting: for `O=Nc1c(-c2c(O)[nH]c3ccccc23)[nH]c2ccccc12` the value was “inactive”; for `CN(C)c1cc2c(Nc3ccc4c(cnn4Cc4ccccc4)c3)ncnc2cn1`, 13.3 µM (active); for `COC1=C(OC)C(=O)c2ccccc2C1=O`, 11 µM (active). The same measure, in the same setting: to `CN=c1nc(-c2ccccc2)n(-c2ccccc2)s1` belongs “inactive”; to `C=CC[C@H](N)C(=O)O`, “inactive”; to `COc1cc(OC)cc(-c2cc3cnc(N)nc3nc2NC(=O)NC(C)(C)C)c1`, 20.3 µM (active). Same read-out and setting: for `CCOC(=O)C1=C(C)NC(C)=C(C(=O)OCC)C1c1c(F)c(F)c(F)c(F)c1F` the value was 19.6 µM (active). As for `COc1ccc(C(=O)/C(Cc2cc(OC)c(OC)c(OC)c2)=C(\C(=O)O)c2ccc3c(c2)OCO3)cc1`, the Potency was 10.2 µM (active). `CC(C)(C)c1ccc(S(=O)(=O)/C=C/C#N)cc1`: the Potency entry is “inactive”.

Regarding `O=C(c1ccc(Cl)cc1)N1CCN(c2ccc([N+](=O)[O-])c3ncccc23)CC1`, the Potency is 7.5 µM (active).

With `O=C1NCc2c1c1c3ccccc3[nH]c1c1[nH]c3ccccc3c21`, the Potency is 2.76 µM (active).

For `NC[C@@H]1O[C@H](C23CC4CC(CC(C4)C2)C3)Cc2c1ccc(O)c2O`, the Potency was 22.8 µM (active). Turning to `CN(C)c1ccc(/C=C2\C(=O)Nc3ccccc32)cc1`, the Potency entry was “inactive”. As for `CCN(c1nc(N)c(C(=O)N=C(N)N)nc1Cl)C(C)C`, the Potency is 9.81 µM (active).

As for `Nc1ccc2c3c(cccc13)C(=O)NC2=O`, the Potency result was “inactive”. Still for that read-out and setting: for `O=C(O)c1cc([N+](=O)[O-])ccc1NCCCc1ccccc1` the value was “inactive”; for `COc1cccc(C(=O)NCCN2CCN(c3ccc(Cl)cc3)CC2)c1`, 17.4 µM (active). For `O=C1c2ccccc2-c2n[nH]c3cccc1c23`, the Potency is 26.6 µM (active). Still for that read-out and setting: for `COc1cc(NS(C)(=O)=O)ccc1Nc1c2ccccc2nc2ccccc12` the value was 0.779 µM (active).

With `O=C(NOCC1CC1)c1cc(Br)c(F)c(F)c1Nc1ccc(I)cc1Cl`, the Potency is 2.98 µM (active).

On to `N#C/C(=C\c1ccc(O)c(O)c1)C(=O)Nc1ccccc1`, for which the Potency entry was “inactive”. Still for that read-out and setting: to `O=[N+]([O-])c1ccc(-c2nc(-c3ccc(F)cc3)c(-c3ccncc3)[nH]2)cc1` belongs 13.3 µM (active); to `C[C@H](O)C(=O)C1=Nc2c(nc(N)[nH]c2=O)NC1`, “inactive”. Same read-out and setting: to `CC1(C)C(=O)N(CCN2CCC(C(=O)c3ccc(F)cc3)CC2)c2ccccc21` belongs 21.1 µM (active); to `C=C1C(=O)O[C@@H]2[C@H]3O[C@]3(C)CCC=C(C)CC[C@@H]12`, “inactive”. With `NC(N)=NC(=O)c1nc(Cl)c(N2CCCCCC2)nc1N`, the Potency is 11.9 µM (active). Still for that read-out and setting: for `Cc1nc(N=Nc2cc(S(=O)(=O)O)c3cc([N+](=O)[O-])cc(S(=O)(=O)O)c3c2)c(COP(=O)(O)O)c(C=O)c1O` the value was “inactive”.

The nature of another assay: qHTS assay to identify small molecule agonists of the estrogen related receptor (ERR) signaling pathway (AID 1224820). Conditions: ERR reporter cell line, luciferase agonist mode; series mostly up to 46.1 µM. The essentials: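 ERR reporter cells (NTP line) plated 2,000/well, incubated 6 h at 37 C/5% CO2, then pinned with compounds in DMSO and held 18 h at 37 C. One-Glo added; luminescence read after 30 min at room temperature.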
As for `CC(C)c1ccc2c(c1)c(SC(C)(C)C)c(CC(C)(C)C(=O)O)n2Cc1ccc(Cl)cc1`, the Potency result was “inactive”.

As to `CCc1ccc(/C=C2/SC(=S)NC2=O)cc1`, the Potency entry is “inactive”.

For the molecule `Cc1ccc(S(=O)(=O)N[C@@H](Cc2ccccc2)C(=O)CCl)cc1`, the Potency result was “inactive”. On the same count and under the same terms, for `COc1cc2c(CCNC(C)=O)c[nH]c2cc1O` the value was “inactive”; for `Cc1cc2c(cc1Cl)N(C(=O)Nc1ccc(Oc3cccnc3C)nc1)CC2`, “inactive”; for `Oc1cc2c(c(Cl)c1O)CCNCC2c1ccccc1` (centres undefined), “inactive”. Still for that read-out and setting: for `CN(C)c1cc2c(Nc3ccc4c(cnn4Cc4ccccc4)c3)ncnc2cn1` the value was “inactive”; for `COC1=C(OC)C(=O)c2ccccc2C1=O`, “inactive”; for `CN=c1nc(-c2ccccc2)n(-c2ccccc2)s1`, “inactive”. Consider `C=CC[C@H](N)C(=O)O`, for which the Potency result is “inactive”. In the case of `CCOC(=O)C1=C(C)NC(C)=C(C(=O)OCC)C1c1c(F)c(F)c(F)c(F)c1F`, the Potency result is “inactive”.

For the molecule `COc1ccc(C(=O)/C(Cc2cc(OC)c(OC)c(OC)c2)=C(\C(=O)O)c2ccc3c(c2)OCO3)cc1`, the Potency entry was “inactive”. On the same count and under the same terms, for `CC(C)(C)c1ccc(S(=O)(=O)/C=C/C#N)cc1` the value was “inactive”. The same measure, in the same setting: for `O=C(c1ccc(Cl)cc1)N1CCN(c2ccc([N+](=O)[O-])c3ncccc23)CC1` the value was “inactive”.

Regarding `O=C1NCc2c1c1c3ccccc3[nH]c1c1[nH]c3ccccc3c21`, the Potency result was “inactive”. Same read-out and setting: to `NC[C@@H]1O[C@H](C23CC4CC(CC(C4)C2)C3)Cc2c1ccc(O)c2O` belongs “inactive”; to `O=c1oc(Cl)c(Cl)c2ccccc12`, “inactive”. Turning to `CN(C)c1ccc(/C=C2\C(=O)Nc3ccccc32)cc1`, the Potency was 3.35 µM (active). On the same count and under the same terms, for `CCN(c1nc(N)c(C(=O)N=C(N)N)nc1Cl)C(C)C` the value was “inactive”. On to `Nc1ccc2c3c(cccc13)C(=O)NC2=O`, for which the Potency entry was “inactive”.

In the case of `CC(C)C[C@H](NC(=O)[C@@H](O)[C@H](N)Cc1ccccc1)C(=O)O`, the Potency entry is “inactive”. On the same count and under the same terms, for `O=C(O)c1cc([N+](=O)[O-])ccc1NCCCc1ccccc1` the value was “inactive”; for `COc1cccc(C(=O)NCCN2CCN(c3ccc(Cl)cc3)CC2)c1`, “inactive”; for `O=C1c2ccccc2-c2n[nH]c3cccc1c23`, “inactive”. On to `O=C(CCCCCN1CCN(c2ccccc2-c2ccccc2)CC1)NC1CCCc2ccccc21` (centres undefined), for which the Potency entry was “inactive”.

`COc1cc(NS(C)(=O)=O)ccc1Nc1c2ccccc2nc2ccccc12`: the Potency entry was “inactive”. Take `OC1(c2ccc(Cl)cc2)CCN(Cc2c[nH]c3ccccc23)CC1`: the Potency result is “inactive”.

`O=C(NOCC1CC1)c1cc(Br)c(F)c(F)c1Nc1ccc(I)cc1Cl`: the Potency entry was “inactive”. Same read-out and setting: for `O=[N+]([O-])c1ccc(-c2nc(-c3ccc(F)cc3)c(-c3ccncc3)[nH]2)cc1` the value was “inactive”.

Take `Cc1cc(Cl)ccc1OCCCC(=O)NO`: the Potency result was “inactive”. Still for that read-out and setting: for `C[C@H](O)C(=O)C1=Nc2c(nc(N)[nH]c2=O)NC1` the value was “inactive”; for `CC1(C)C(=O)N(CCN2CCC(C(=O)c3ccc(F)cc3)CC2)c2ccccc21`, “inactive”; for `NC(N)=NC(=O)c1nc(Cl)c(N2CCCCCC2)nc1N`, “inactive”. In the case of `CC(=O)/C=C1\C(=O)N(C)c2ccccc21`, the Potency entry was “inactive”. Still for that read-out and setting: for `Cc1nc(N=Nc2cc(S(=O)(=O)O)c3cc([N+](=O)[O-])cc(S(=O)(=O)O)c3c2)c(COP(=O)(O)O)c(C=O)c1O` the value was “inactive”.
